The sequences below were run against SCG3 (assay: pooled miR-30 sensor sort-seq; sequence = guide strand). Conditions: shRNA.
Also: reference of the scale not given here.

Sequence | sensor-assay potency score (higher = more potent)
TTCTTATAGATTGTCTTTCTTT | -0.774
TAATCTTGTCTTCTTCTGCTTC | -0.063
TTGTCATGTTTCTTCAACCATT | -1.02
TTTATGATCCAATCCACTCTTA | -0.0664
TTAATTTTTGTAAAACCTCTGC | -0.0676
TAGTTGATGAAGACCATCTGGA | 0.192
TTCTTCATGACTCTTCTCTGAT | 0.0122
TATTGTTCCATATTTCACCATC | -0.949
TAGTTTAGAAACAATCTTGTCA | 0.211
TTTCAAGGTAGGAAACACCTTC | 0.087
TAGTAGAGTCATAATCATCGAT | 0.0703

What follows are sequences tested against SCGB1D4 in the same assay as above. Conditions: shRNA.

Sequence | sensor-assay potency score (higher = more potent)
TTCACTTCCAACTTGGCTGCAA | 1.11
TTCAATGAGAGTCGTTTCTTAA | -0.987
TTAAAAGATATCTGATCGGTGC | 0.0419
TTTCAATGAGAGTCGTTTCTTA | 0.178
AATAAGAAGACTGTGATCTCAG | 0.355
TGATCTCAGAAGCAACAGCTGG | -1.12
AAAGATATCTGATCGGTGCAGT | 0.161
TATCTGATCGGTGCAGTGCTTC | -0.707
ATTAAGTTTGGCAACTTGGAGG | -1.05
TTTTTAGTGAAGATCAGGGTGT | 0.0112
TCTTAAAAGATATCTGATCGGT | -0.48
